Only some compounds are listed: those with a hit (about 1.9% of all), similar ones and a draw of the others.
MEX-5 binding = C. elegans MEX-5 TCR-2 RNA binding activity. hit rate 0.38% among 300,000. AID 1832. Q9XUB2. activity score (negative = inhibition of binding), % at 10 µM. MEX-5/FITC-TCR2 RNA binding, fluorescence polarization; stronger effect = lower value;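 active = inhibition past about -25% in most replicates, and total fluorescence under double the plate's negative control median, limit read from the data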;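 note: 0% = DMSO and -100% = 5 µM competing unlabeled TCR2 RNA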
CR mimetic SO = lowers age-related superoxide in aged yeast cells | S. cerevisiae aged cells, superoxide DHE fluorescence; stronger effect = lower value | superoxide response (% of plate mean), % at 10 µM | hit rate 0.18% among 330,000;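 active = superoxide response under a set limit, about three screen SD below normal, cut at about 65% in these data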;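 note: yeast aged for seven days with compound at 30 °C before DHE staining; 100% = average MFI of all compound-treated wells on the plate with controls excluded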
LANA-H2A inh = blocks KSHV LANA binding to histone H2A/H2B | hit rate 0.6% among 320,000 | inhibition, % (no concentration beside the values) | AID 2629 | Q9QR71 | cell-free LANA-H2A/H2B peptide, fluorescence polarization; in the data active = inhibition mostly above about 10%, no sharp cut-off; inactive = mostly below about 6.7%
MCL1 BIM primary = inhibitors of human MCL1 binding to BIM-BH3 peptide | inhibition, % at 10.9 µM | AID 2057 | GST-MCL1 / FITC-Bim-BH3 fluorescence polarization | hit rate 0.68% among 320,000 | Q07820;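 active = inhibition above the mean inhibition of all tested compounds plus 3 SD, set per campaign, cut at about 40% in these data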;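 note: 0% = DMSO wells and 100% = unlabeled Bim-BH3 peptide control; higher means more loss of mP so more displacement of Bim peptide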
BCLXL inh = blocks human Bcl-xL binding to Bim BH3 peptide. GST-Bcl-xL / FITC-Bim BH3 peptide fluorescence polarization. inhibition, % at 10.9 µM. hit rate 0.7% among 320,000. AID 2129;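 active = inhibition above the mean of all tested compounds plus 3 SD, cutoff set per campaign, cut at about 30% in these data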;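 note: 0% = DMSO wells and 100% = unlabeled Bim-BH3 peptide competitor; inhibitors lower millipolarization by displacing the labeled peptide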
Target sequence (Q07817 whole entry, looked up): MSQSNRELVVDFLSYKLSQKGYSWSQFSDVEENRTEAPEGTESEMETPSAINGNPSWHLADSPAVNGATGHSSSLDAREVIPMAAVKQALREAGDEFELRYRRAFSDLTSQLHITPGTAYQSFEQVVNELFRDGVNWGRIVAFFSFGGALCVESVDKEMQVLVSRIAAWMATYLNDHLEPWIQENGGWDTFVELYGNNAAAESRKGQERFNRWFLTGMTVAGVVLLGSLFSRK
GLD-1 RNA inh = GLD-1-TGE RNA interaction inhibition (C. elegans); Q17339; purified GLD-1 + fluorescein TGE RNA, fluorescence polarization; inhibition, % at 5.96 µM; hit rate 0.44% among 320,000; AID 2280;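 active = percent inhibition above a per-plate cutoff, the plate mean of test compounds plus 3 SD, cut at about 30% in these data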;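 note: 0% = DMSO wells with GLD-1 and probe and 100% = wells lacking GLD-1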
* hit, by the source's call; ? = inconclusive; . = no result given; + = active, no number.

SMILES	MEX-5 binding	CR mimetic SO	LANA-H2A inh	MCL1 BIM primary	BCLXL inh	GLD-1 RNA inh
COc1ccccc1/C=C/C(=O)OCC(=O)c1cc(C)n(C)c1C	.	91.1	+	-5.4	0.0	0.9
CCCNC(=O)c1onc(CS(=O)(=O)c2cc(C)cc(C)c2)c1C(=O)NCCC	.	84.9	1.6	.	.	4.3
O=C(N/N=C\c1cc(Br)c(Br)o1)c1cncc(Br)c1	2.1	97.3	-3.6	6.1	5.8	5.6
CC(=O)N1CCc2[nH]c3ccc(C)cc3c2C1	-11.9	106.0	-3.8	18.4	15.6	17.8
COc1ccc(Br)cc1/C=N/n1c(C)nc2ccccc2c1=O	-1.6	.	.	.	.	.
O=C1c2c(O)cccc2Cc2cccc(O)c21	.	106.2	3.2	35.8	30.8*	20.9
Cc1ccc2occ(CN3CCN(c4ccccc4)CC3)c(=O)c2c1	-1.4	98.1	-6.8	0.2	36.2*	-0.5
Nc1c(S(=O)(=O)O)cc(NC(=O)c2ccccc2)c2c1C(=O)c1ccccc1C2=O	-0.9	129.3	0.0	108.9*	72.0*	68.2*
Cc1ccc(C(=O)NCc2ccccn2)cc1S(=O)(=O)N1CCOCC1	.	110.1	2.9	5.4	-1.1	3.0
CC(C)CC1(C)NC(=O)N(CC(=O)Nc2ccccc2Br)C1=O (stereo unspecified)	.	115.0	0.0	.	.	-7.7
CN(C(=O)CSc1nnnn1-c1ccc(O)cc1)C1CCCCC1	.	87.1	3.9	.	.	0.0
COc1ccc(OCC(=O)NNC(=O)C(=O)Nc2ccccc2)cc1	.	100.0	-2.9	.	.	-2.9
CC(C)Oc1ccc(S(=O)(=O)N2CCCCC2)cc1NC(=O)CC1OC(=O)c2ccccc21 (stereo unspecified)	1.1	106.5	-6.9	-7.9	-2.9	-2.5
COc1ccc(-c2cc(C(=O)N3CCN(c4ccccc4OC)CC3)no2)cc1	1.0	92.1	19.8*	2.1	5.5	-0.6
O=C(O)c1ccccc1-c1c2cc(I)c(=O)c(I)c-2oc2c(I)c(O)c(I)cc12	.	95.9	-90.0	115.3*	109.7*	49.4*
Cc1cccc(C)c1NC(=O)COC(=O)c1c2c(nc3ccccc13)/C(=C\c1ccc3c(c1)OCO3)CCC2	.	101.7	62.5*	+	194.0*	181.8*
COc1cccc(NC(=O)C(c2ccccc2)N2CCN(c3ccccn3)CC2)c1 (stereo unspecified)	2.5	105.5	-2.3	-2.2	-3.2	2.9
Clc1cccc(CSc2nc3ccncc3[nH]2)c1	-52.0*	97.6	-0.6	0.9	4.4	7.3
Oc1ccc(-c2csc(Nc3ccccn3)n2)cc1O	-32.0*	96.8	-0.7	21.8	27.4	5.2
Cc1cc2ccccc2n1CCNC(=O)Cc1ccccc1	-1.1	98.0	-2.5	7.6	7.2	16.0
N=c1oc2c3c4c(cc2cc1C(=O)Nc1ccccc1)CCCN4CCC3	?	103.4	7.5	191.5*	165.1*	87.7*
Cc1ccc(NC(=O)C(C)N=C2NS(=O)(=O)c3ccccc32)cc1F (stereo unspecified)	-2.1	98.8	1.5	11.7	5.9	-2.6
CCC(C(=O)OCC(=O)N(CC)c1c(N)n(Cc2ccccc2)c(=O)[nH]c1=O)c1ccccc1 (stereo unspecified)	.	104.8	-3.2	-3.0	1.3	-0.3
CCS(=O)(=O)Nc1ccc2c(c1)OCO2	-1.3	96.4	-1.8	35.9	41.2*	27.0
Cc1ccc(S(=O)(=O)N2C[C@@H]3[C@H]4CC[C@H](C4)[C@@H]3[C@@H](C)[C@H]2C#N)cc1	.	103.5	.	.	.	.
SMILES	MEX-5 binding	CR mimetic SO	LANA-H2A inh	MCL1 BIM primary	BCLXL inh	GLD-1 RNA inh
O=C(O)CCNS(=O)(=O)c1ccc2c(c1)OCCCO2	-1.9	94.2	12.8*	-0.3	-0.6	-2.0
O=c1c(-c2ccccc2)c(O)c2cccc3c2n1CCC3	-4.2	122.7	20.2*	-8.9	3.4	1.8
CN1C(=O)NC(c2cccc(F)c2)C2=C1CC(C)(C)CC2=O (stereo unspecified)	1.3	104.8	-0.3	4.0	35.5*	-7.0
COC(=O)CCC(=O)OC1(C)C(=O)C=C2C=C(C3CC3)N(Cc3ccc(OC)cc3)C=C2C1=O (stereo unspecified)	-15.7	102.9	3.6	35.2	36.6*	27.2
c1ccc(-c2nnc(CN3CCCCC3)o2)cc1	-1.6	104.9	-2.5	-4.3	2.6	-2.9
O=C(/C=C/c1cccs1)N1CCC2(CC1)Oc1ccc(F)cc1C(=O)C21CC(c2ccc(Cl)cc2)=NO1 (stereo unspecified)	0.5	90.0	-6.0	-3.7	30.9*	-3.6
Cc1ccc(Nc2c([N+](=O)[O-])ccc3nonc23)c(C)c1	0.1	122.5	3.1	6.5	46.4*	-1.4

Assay outcomes: PubChem BioAssay, several laboratories
